Screening results (PubChem)
Hits are enriched below; roughly 9% of the tested compounds scored in any of these assays.
HTT aggregate – reduces HttQ103-GFP aggregates in PC12 cells; 220,000 tested, 1.1% active; AID 1688; Potency, µM (highest dose often 46.1 µM), without a hit: at the highest dose activity change, negative = inhibition, actives largely listed as inhibitors; PC12 HttQ103-GFP aggregates, Acumen cytometry, 40 h; further: on the % scale 0 is the no-effect control and ±100 the full control effect; nearly all actives have a fitted effect of over 60% in size
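Inducible Q103 Huntingtin exon 1–GFP PC12 line, 1500 cells/well in phenol red free DMEM with 5% equine and 5% calf serum. Tebufenozide 100 nM induced expression; compounds titrated; aggregates quantified by cytometry.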
ALDH1A1 inh – inhibitors of human aldehyde dehydrogenase 1A1; 220,000 tested, 7.3% active; AID 1030; Purified ALDH1A1, NADH fluorescence, propionaldehyde substrate; P00352; Potency, µM (top dose mostly 75.3 µM), inactives show at the highest dose activity, negative = inhibition, most hits filed as inhibitors; active means well fitted inhibition curve with a large enough effect, not every such curve was filed as active; inconclusive means small, poorly fitted or top-dose-only effect, or another doubt; inactive means no such curve, though single readings can be large or run the other way;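 further: plate controls were no enzyme wells and a reference inhibitor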
Target sequence (P00352 whole entry, looked up): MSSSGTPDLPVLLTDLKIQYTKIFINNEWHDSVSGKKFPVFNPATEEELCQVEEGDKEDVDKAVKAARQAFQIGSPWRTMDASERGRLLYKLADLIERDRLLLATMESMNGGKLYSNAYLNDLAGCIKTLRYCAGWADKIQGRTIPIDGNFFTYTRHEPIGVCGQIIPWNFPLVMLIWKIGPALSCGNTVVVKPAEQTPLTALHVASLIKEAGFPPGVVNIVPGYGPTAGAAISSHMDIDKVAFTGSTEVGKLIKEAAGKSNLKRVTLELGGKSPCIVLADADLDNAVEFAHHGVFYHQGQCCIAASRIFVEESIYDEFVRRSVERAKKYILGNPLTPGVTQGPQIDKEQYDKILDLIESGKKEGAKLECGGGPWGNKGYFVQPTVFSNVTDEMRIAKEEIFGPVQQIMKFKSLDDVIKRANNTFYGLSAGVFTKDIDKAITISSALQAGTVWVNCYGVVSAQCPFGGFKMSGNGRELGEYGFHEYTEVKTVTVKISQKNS
HPGD inh – blocks human HPGD enzyme activity | AID 894 | Potency, µM, inactives show top-dose activity change, negative = inhibition, most hits filed as inhibitors | purified HPGD, NADH fluorescence kinetic, PGE2 substrate | 150,000 tested, 4.3% active; active means well fitted inhibition curve with a large enough effect, not every such curve was filed as active; inconclusive means small, poorly fitted or top-dose-only effect, or another doubt; inactive means no such curve, though single readings can be large or run the other way; further: on the % scale 0 is the no-effect control and ±100 the full control effect
Target sequence (P15428 whole entry, looked up): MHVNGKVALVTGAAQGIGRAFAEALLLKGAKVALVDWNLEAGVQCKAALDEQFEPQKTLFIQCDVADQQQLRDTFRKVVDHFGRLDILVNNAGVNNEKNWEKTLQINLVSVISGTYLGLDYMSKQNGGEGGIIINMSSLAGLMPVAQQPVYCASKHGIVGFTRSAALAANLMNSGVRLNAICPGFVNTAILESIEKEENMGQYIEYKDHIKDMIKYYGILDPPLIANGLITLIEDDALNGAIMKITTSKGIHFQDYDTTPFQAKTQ
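20 nM HPGD preincubated 15 min at room temperature with compound in 50 mM Tris-HCl pH 8, 0.01% Tween 20. Started with 1 mM NAD+ and 30 uM prostaglandin E2; NADH fluorescence (360/450 nm) read 5 times over 30-s intervals, last minus first.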
Lamin A splicing – changes lamin A minigene splicing in HeLa cells; HeLa LMNA splicing GFP/RFP minigene ratio, 48 h; 200,000 tested, 0.01% active; Potency, µM (highest dose often 46.1 µM), for the others: at the top dose ratio change, negative = inhibition, usual class: inhibitors; active means well fitted inhibition curve with a large enough effect in the signal ratio, with a control signal flat, not every such curve was filed as active; inconclusive means small, poorly fitted or top-dose-only effect, or effect the other way, or a change in a side signal; the % refers to the signal ratio; further: on the % scale 0 is the no-effect control and ±100 the full control effect
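S3 HeLa stable clones carrying a lamin A-EGFP splicing minigene plus DsRed2 were seeded at 600 cells/well in Opti-MEM with 2% FBS, pin-dosed and incubated 48 h at 37°C. Acumen cytometry (488 nm) gave the GFP/RFP total-intensity ratio.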
HTT cytoprotect – cytoprotection in Huntington HTT-Q103 PC12 cell model. 230,000 tested, 0.14% active. Potency, µM (series often up to 56.4 µM), without a hit: cytoprotection (ATP increase), hits mostly activators. PC12 HTT-Q103 induced, cytoprotection, ATP luminescence, 40 h; further: % of control where 0% means no effect; nearly all actives have a fitted effect of over 45% in size
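PC12 cells stably carrying ecdysone-inducible Htt exon 1 (Q103)–GFP were induced with 100 nM tebufenozide (final) alongside library compounds in a dose series. Cytoprotection was scored as retained ATP by ATPlite luminescence.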
KinaseGlo FLuc – Kinase-Glo luciferase inhibition (counter-screen); 200,000 tested, 0.28% active; Kinase-Glo luciferase, ATP luminescence, 8 min; AID 1379; Potency, µM (doses to about 38.3 µM), without a hit: at the top dose activity change, negative = inhibition, usual class: inhibitors; further: on the % scale 0 is the no-effect control and ±100 the full control effect; nearly all actives have a fitted effect of over 60% in size
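Kinase-Glo luciferase light output from ATP and luciferin was measured with 10 uM ATP, within the enzyme's linear range. Buffer: 50 mM imidazole pH 7.2, 50 mM KCl, 7 mM MgCl2, 0.01% Tween 20, 0.05% BSA; luminescence read after 8 min at ambient temperature.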
Starred values were filed as active, the others as inactive; u = inconclusive; x = not tested or not shown; ! = not confirmed by another sample; [ ] = dose if it differs, or a comment. Unless noted, the call rests on the fitted dose curve; in most records, active means well fitted curve in the direction sought with a large enough effect; inconclusive means small, poorly fitted or top-dose-only effect, or another doubt; inactive means no such curve, though single readings can be large; an effect the other way counts as inactive or inconclusive. Potency means the concentration at half of the fitted maximal effect.

SMILES	HTT aggregate	ALDH1A1 inh	HPGD inh	Lamin A splicing	HTT cytoprotect	KinaseGlo FLuc
CC1CCc2sc(C(=O)N/N=C/c3ccc([N+](=O)[O-])cc3)cc2C1 (configuration not stated)	-4.2%	2.9%	-11.3%	-9.3%	29.7%[10 µM]	1.6%
O=C(OCc1nnc(-c2ccccc2)o1)c1ccc(CO)cc1	23.8%	15.0%	x	7.3%[46 µM]	-4.7%[10 µM]	0.7%
CC(=O)N(Cc1cccs1)Cc1cc2ccc(C)c(C)c2nc1Cl	-14.2%	17.8µM*	x	16.8%[46 µM]	-10.5%	-1.3%
CCCn1c2ccc(F)cc2c2nnc(NN)nc21	-13.4%	4.47µM*	x	u	-46.1%	-1.6%
Cc1cc(C(=O)N[C@H](c2ccccc2)[C@@]2(C)C[C@@H]2[C@@H](C)C(=O)Nc2ccc3ccccc3c2)n(C)n1	u	15.8µM*	-7.7%	u	-35.0%	3.8%
CCOC(=O)N1CCC(NC(=O)C2CCN(C(=O)N3CC(C)Oc4ccc(C)cc43)CC2)CC1 (configuration not stated)	6.5%	7.94µM*	-10.6%	-1.0%	-10.4%[0.074 µM]	-2.1%
COc1ccc(S(=O)(=O)c2c(C)c(NS(=O)(=O)c3ccccc3)cc(C)c2O)cc1	-0.2%	8.91µM*	x	x	11.6%	x
CC(C)NS(=O)(=O)c1ccc(NC(=S)NC(=O)c2ccc(-c3ccccc3)cc2)cc1	-13.5%	11.2µM*	-16.4%	16.5%	-20.9%	-1.3%
C(=C\c1ccccc1)/CN1CCN(c2ncnc3c2oc2ccccc23)CC1	6.31µM*	u	u	u	-188.8%[0.074 µM]	3.9%
COc1ccc(CCNC2=NCC(C)S2)cc1 (configuration not stated)	3.9%	5.9%	-2.8%	10.1%	-11.1%	1.1%
O=C1Nc2cc(C(=O)N3CCc4ccccc4C3)ccc2S/C1=C\c1ccccc1	-25.9%	u	15.8µM*	u	2.82µM*	1.7%
Cc1cc(C(=O)CN2C(=O)NC(CC(C)C)C2=O)c(C)n1-c1ccccc1F (configuration not stated)	-6.1%	6.31µM*	x	-2.0%[46 µM]	-23.3%	6.3%
CSc1nc(-c2ccc(Cl)cc2)nc(N)c1C#N	-37.1%[9.22 µM]	x	x	x	-13.3%[10 µM]	x
CC(=O)Nc1ccc2nc(-c3ccncc3)[nH]c2c1	15.2%[9.22 µM]	u	u	8.8%	-16.8%	-1.2%
CC(C)Cn1c(=O)c(C(=O)NCc2ccccn2)c(O)c2ccccc21	7.94µM*	u	-25.2%	u	-23.2%[10 µM]	-2.3%
O=C(COc1cccc(NC(=O)c2cccs2)c1)c1ccc(F)cc1	3.3%	-0.1%	15.8µM*	u	-1.5%[10 µM]	0.0%
CCOC(=O)C1CCCN(CC(=O)Nc2cccc(C(C)=O)c2)C1 (configuration not stated)	-3.6%	10µM*	x	u	-0.8%	0.9%
Cc1ccc(NC(=O)COC(=O)c2cc(Cl)ccc2[N+](=O)[O-])c(C)c1	-9.7%	u	-8.4%	8.2%	47.6%[10 µM]	3.2%
O=C(Nc1ccc(Cl)cc1)C1CC(=O)n2c(nc3ccccc32)N1 (configuration not stated)	6.1%	5.2%	x	u	u	4.2%
CCOC(=O)c1c(C)c(C(=O)Nc2ccc3c(c2)OCCO3)c(C)n1CC	-12.0%	-8.0%	-10.6%	u	-30.9%	-1.6%
C=CCN(CC=C)C(=O)C[n+]1ccc(C(N)=O)cc1	15.7%[9.22 µM]	x	x	x	4.0%[10 µM]	x
CCc1c(C)sc(NC(=O)OC)c1C(N)=O	14.3%	-0.9%	-24.5%	15.5%	11.6%	-6.8%
Cc1ccc(C(C(=O)NC2CCCCC2)N(C(=O)Cc2c[nH]c3ccccc23)c2ccccc2)o1 (configuration not stated)	9.3%	-6.7%	-10.5%	2.0%	-12.4%	-0.8%
CCOC(=O)C1=C(C)C(c2ccccc2)NC(=S)N1 (configuration not stated)	13.6%	2.51µM*	2.4%	-2.9%	-14.9%	-4.5%
Cc1ccc(CN2C(=O)N/C(=C/c3ccc4c(c3)n(C)c(=O)n4C)C2=O)cc1	2.7%	u	x	x	-48.2%	-3.3%
SMILES	HTT aggregate	ALDH1A1 inh	HPGD inh	Lamin A splicing	HTT cytoprotect	KinaseGlo FLuc
Cc1ccc(OCC(=O)N2CCc3ccccc3C2)c([N+](=O)[O-])n1	-5.8%	10.2%	x	12.6%[46 µM]	-58.6%	-0.5%
c1nc(NCCN2CCOCC2)c2cc(-c3ccc4c(c3)OCO4)ccc2n1	x	u	u	18.2%	-19.4%	-6.0%
O=C1CS/C(=C\[N+](=O)[O-])N1c1ccccc1	3.5%	5.01µM*	-14.3%	-7.6%	-9.8%	-9.7%
O=C(OCC(=O)N1c2ccccc2Sc2ccccc21)C1CC(=O)N(Cc2ccco2)C1 (configuration not stated)	-11.4%	35.5µM*	-12.2%	-4.2%	-6.0%[10 µM]	-1.3%
O=C1CC(NCc2ccc3c(c2)OCO3)C(=O)N1CCc1ccccc1 (configuration not stated)	4.0%	14.1µM*	-18.8%	6.8%	-8.0%	-1.1%
Cc1ccc(NS(=O)(=O)c2cc([N+](=O)[O-])ccc2NNC(=S)Nc2cc(C)ccc2C)c(C)c1	u	2.82µM*	7.94µM*	u	27.0%[0.074 µM]	-15.5%
Cc1ccc(/C=C2/SC(=O)NC2=S)o1	-2.9%	14.1µM*	x	x	-3.4%	-1.8%
COc1ccc(CNc2nc(NCc3ccc(OC)cc3)n(C(=O)c3ccccc3[N+](=O)[O-])n2)cc1	12.7%	20µM*	-21.5%	-1.9%	-6.1%	-1.1%
CCN(CC)S(=O)(=O)c1ccc(-c2nnc(SCC(=O)N3CCc4ccccc43)o2)cc1	5.8%	0.9%	5.7%	-7.2%	-7.9%[10 µM]	-3.0%
Nc1nnc(SCC(=O)c2ccc3ccccc3c2)s1	-9.8%[9.22 µM]	8.91µM*	22.4µM*	4.7%	-2.6%[10 µM]	-1.6%
CCCN(CCC)C1CC(=O)N(Cc2ccccc2)C1=O (configuration not stated)	15.3%[9.22 µM]	11.2µM*	0.7%	5.2%	-18.1%	-4.3%
O=C(O)/C=C/C(=O)Nc1ccc2c(c1)NC(=O)CO2	11.8%	22.4µM*	x	x	-15.8%	-0.5%
Cc1cccc(C)c1NC(=O)CN(C)CC(=O)Nc1ccc(F)c(Cl)c1	-17.5%	0.3%	x	5.1%[46 µM]	-34.1%	-2.6%
C[C@@H](C(=O)NCc1ccccn1)[C@H]1C[C@]1(C)[C@H](NC(=O)OCc1ccccc1)c1ccccc1	-18.6%	31.6µM*!	-26.1%	-13.5%	-3.9%	-0.3%
CC(=O)CC1(O)C(=O)Nc2ccccc21 (configuration not stated)	8.5%[9.22 µM]	x	x	x	-19.6%[10 µM]	x
Nc1nnc(CSCc2ccccc2)s1	10.5%	4.9%	-0.2%	10.6%	0.3%[10 µM]	2.9%
COc1ccc(N/C=C/C(=O)C(C)(C)C)cc1	-2.9%	2.3%	x	x	-19.8%	3.6%
COc1cccc(-c2ccc(SCC(=O)c3ccccc3)nn2)c1	-13.3%[9.22 µM]	u	x	-19.8%[46 µM]	-10.2%[10 µM]	-2.3%
Cc1c(-c2cccs2)[n+](=O)c2c(n1[O-])CCCC2	-5.4%	-4.4%	-4.9%	2.3%	7.1%[10 µM]	-0.2%
Cc1cc(C)c(S(=O)(=O)NCCn2c(C)cc3ccccc32)c(C)c1	-11.4%	-3.6%	-15.6%	-5.5%	24.5%[10 µM]	-1.6%
